In the library only some 3.4% were active in any assay of this set; here they are far more common.
ADAM17 inh: inhibits human ADAM17; P78536; recombinant ADAM17, EDANS/DABCYL FRET peptide cleavage; inhibition, % at 6.95 µM; 370,000 compounds, 0.83% hits; AID 720648;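 active = inhibition above the mean of compounds lying between control limits plus 3 SD, set per campaign, cut at about 8.5% in these data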
Target sequence (P78536 215-824 limits assumed): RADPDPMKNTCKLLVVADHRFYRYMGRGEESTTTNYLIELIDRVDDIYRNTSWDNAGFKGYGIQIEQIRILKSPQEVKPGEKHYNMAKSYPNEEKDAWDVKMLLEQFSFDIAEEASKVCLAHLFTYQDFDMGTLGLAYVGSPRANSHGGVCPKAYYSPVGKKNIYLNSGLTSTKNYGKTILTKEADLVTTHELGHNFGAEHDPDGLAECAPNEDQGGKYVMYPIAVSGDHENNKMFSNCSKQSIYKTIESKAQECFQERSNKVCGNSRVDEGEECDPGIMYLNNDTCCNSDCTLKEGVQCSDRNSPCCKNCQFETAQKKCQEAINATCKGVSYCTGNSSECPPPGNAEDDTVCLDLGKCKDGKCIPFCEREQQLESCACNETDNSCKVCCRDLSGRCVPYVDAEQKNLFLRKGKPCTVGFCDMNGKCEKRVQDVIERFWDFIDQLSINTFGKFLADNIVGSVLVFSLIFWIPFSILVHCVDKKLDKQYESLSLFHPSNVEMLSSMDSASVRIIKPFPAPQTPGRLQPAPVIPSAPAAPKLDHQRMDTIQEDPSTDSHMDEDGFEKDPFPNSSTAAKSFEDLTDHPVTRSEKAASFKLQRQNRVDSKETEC
PLCb3 inh: PLC-beta3 (human) inhibition, primary screen | 370,000 compounds, 0.18% hits | Purified PLC-beta3, fluorogenic substrate, fluorescence | Q01970 | inhibition, % at 12.2 µM; in the data active = inhibition above about 11%
sPLA2-III inh: Inhibits HGIII-sPLA2 liposome hydrolysis, primary screen; QFRET BODIPY PC-A2 liposome hydrolysis, fluorescence; inhibition, % at 12.2 µM; 370,000 compounds, 0.56% hits; AID 743126;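 active = inhibition above mean plus 3 SD of compounds lying within the high and low control bounds, cut at about 19% in these data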
PLCg1 inh: PLC-gamma1 (human) inhibition, primary screen; 370,000 compounds, 0.84% hits; AID 720700; P19174; inhibition, % at 12.2 µM; purified PLC-gamma1, fluorogenic substrate, fluorescence; in the data active = inhibition above about 9.5%
proKLK7 act: activates the human kallikrein-7 zymogen. 370,000 compounds, 0.9% hits. P49862. purified proKLK7, EDANS-DABCYL substrate fluorescence; 100% is mature enzyme control, 0% vehicle. activation, % at 7 µM;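 active = activation above the mean of all tested compounds plus 3 SD, computed per campaign excluding outliers beyond control limits, cut at about 13% in these data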
ADAM10 inh: inhibits human ADAM10; recombinant ADAM10, EDANS/DABCYL FRET peptide cleavage, 3 h; inhibition, % at 7 µM; 370,000 compounds, 0.62% hits; AID 720582;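 active = inhibition above a per-campaign cutoff equal to the mean of compounds falling between control-based bounds plus 3 SD, cut at about 20% in these data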
ADAM10 counter: inhibits human ADAM10 in ADAM17 exosite counter-screen | shares compounds with ADAM17 inh | recombinant ADAM10, EDANS/DABCYL FRET peptide cleavage, 3 h | inhibition, % at 6.95 µM | 2,900 compounds, 47% hits;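 active = mean inhibition over the triplicate runs exceeds the activity threshold set in the earlier primary screen, cut at about 20% in these data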
ADAM17 confirm: confirmation of inhibitors of human ADAM17; shares compounds with ADAM17 inh; recombinant ADAM17, EDANS/DABCYL QFRET peptide cleavage; inhibition, % at 6.95 µM; 2,900 compounds, 65% hits; AID 743257;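 active = mean inhibition across replicates above the hit cutoff set in the primary screen, cut at about 8.5% in these data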
Of the large screens only hits and unclear results are named; the others gave an inactive call (follow-up assays come after a bar, where shown).

Cc1ccc(N2C(=O)CS(=O)(=O)CC2=O)cc1	none
COc1cccc(Nc2nc(C(N)CC(C)C)cs2)n1 (stereo unspecified)	none
C[C@H]1[C@@H](OC(=O)NCc2ccco2)CC[C@@]23CCCN2C(=O)CCC[C@@H]13	none (no result: proKLK7 act)
Nc1ncc2c(n1)-c1cc(Cl)ccc1SC2	ADAM17 inh 10 | ADAM10 counter inactive | ADAM17 confirm inactive
CCOC(=O)c1ccc(NC(=S)N2CCN(CCO)CC2)cc1	none
CCCn1cc(CCC(=O)Nc2ccc(Oc3cccnc3)cc2)c2ccccc21	none
Cc1ccc(S(=O)(=O)Nc2nc(C)c(NC(=O)OCCCl)s2)cc1	ADAM17 inh 8.9 | ADAM10 counter inactive | ADAM17 confirm inactive
COc1ccc(Cl)cc1NC(=O)CN(C)Cc1cccs1	none
O=S(=O)(c1ccc(F)cc1)N(CCO)CC(O)Cn1c2ccccc2c2ccccc21 (stereo unspecified)	ADAM17 inh 9.0 | ADAM10 counter inactive | ADAM17 confirm inactive
CS(=O)c1ccccc1-c1nc(-c2ccc([N+](=O)[O-])cc2)no1 (stereo unspecified)	ADAM17 inh 11 | ADAM10 counter 22 | ADAM17 confirm inactive
Cc1cccc(Nc2nc(N)c([N+](=O)[O-])c(N3CC(C)OC(C)C3)n2)c1 (stereo unspecified)	none
Cc1cc(C)c(C)c(S(=O)(=O)N[C@@H](C)C(=O)OCC(=O)NC2CCCC(C)C2C)c1C (stereo partly specified)	none
CCCCN1C(=O)/C(=C/C=C2\SCCN2C)SC1=S	ADAM17 inh 12 | ADAM10 counter 25 | ADAM17 confirm 16
CCCOc1c(Br)cc(C2C3=C(CCCC3=O)N(CC)C3=C2C(=O)CCC3)cc1OC	none
Cc1cccc(Nc2nc(N)c([N+](=O)[O-])c(N3CC(C)CC(C)C3)n2)c1 (stereo unspecified)	ADAM17 inh 9.4, ADAM10 inh 20 | ADAM10 counter 31 | ADAM17 confirm 17
Cc1cc(=O)c2c(ccc3c(=O)cc(C)[nH]c32)[nH]1	none
CCNC(=O)N(C)[C@H]1C[C@H]2c3[nH]c4c(-c5ccc6c(c5)OCO6)cccc4c3CCN2C(=O)[C@H]1[C@H](C)O	none
COc1cc(NC(=O)Cn2nnc(-c3ccccc3N)n2)cc(OC)c1	ADAM17 inh 9.6 | ADAM10 counter inactive | ADAM17 confirm inactive
COCCNC(=S)N(CCO)Cc1cc2cc3c(cc2[nH]c1=O)OCCO3	none
COc1ccc(-c2ccc(CN3C(C(C)C)C(=O)N(Cc4cn(Cc5ccco5)nn4)CCS3(=O)=O)cc2)cc1 (stereo unspecified)	none
CSCCC(NS(=O)(=O)c1cccc(C(F)(F)F)c1)C(=O)N(C)CCOc1ccc(Cl)cc1 (stereo unspecified)	ADAM17 inh 11 | ADAM10 counter 41 | ADAM17 confirm 21
Cc1ccc(S(=O)(=O)N2C[C@H]3C(=O)C[C@@H](c4ccccc4)N(S(=O)(=O)c4ccc(C)cc4)[C@H]3C[C@H]2c2cccc3ccccc23)cc1	ADAM17 inh 11 | ADAM10 counter inactive | ADAM17 confirm 13
Cc1cnn(CCC(=O)NNC(=S)Nc2ccccc2)c1	ADAM17 inh 12 | ADAM10 counter inactive | ADAM17 confirm inactive
COC(=O)COc1ccc2c(=O)c(-c3ccccc3)coc2c1	none
CCOC(=O)c1sc(NC(=O)Nc2ccccc2)cc1C	ADAM17 inh 9.2 | ADAM10 counter inactive | ADAM17 confirm inactive
CC1(C(=O)NS(=O)(=O)Cc2ccccc2)CCN1C(=O)C1(c2ccc(Cl)cc2)CC1 (stereo unspecified)	ADAM17 inh 9.6 | ADAM10 counter inactive | ADAM17 confirm inactive

High-throughput results from PubChem.
